Screening results (PubChem)
In the library only some 18% were active in any assay of this set; here they are far more common.
TDP1 block – inhibitors of human tyrosyl-DNA phosphodiesterase TDP1 | recombinant TDP1, AlphaScreen DNA substrate cleavage | AID 485290 | Potency, µM (highest dose often 130 µM), hits mostly inhibitors | Q9NUW8 | 350,000 tested, 0.28% active; also: nearly all actives have a fitted effect of over 40% in size
Target sequence (Q9NUW8 whole entry, looked up): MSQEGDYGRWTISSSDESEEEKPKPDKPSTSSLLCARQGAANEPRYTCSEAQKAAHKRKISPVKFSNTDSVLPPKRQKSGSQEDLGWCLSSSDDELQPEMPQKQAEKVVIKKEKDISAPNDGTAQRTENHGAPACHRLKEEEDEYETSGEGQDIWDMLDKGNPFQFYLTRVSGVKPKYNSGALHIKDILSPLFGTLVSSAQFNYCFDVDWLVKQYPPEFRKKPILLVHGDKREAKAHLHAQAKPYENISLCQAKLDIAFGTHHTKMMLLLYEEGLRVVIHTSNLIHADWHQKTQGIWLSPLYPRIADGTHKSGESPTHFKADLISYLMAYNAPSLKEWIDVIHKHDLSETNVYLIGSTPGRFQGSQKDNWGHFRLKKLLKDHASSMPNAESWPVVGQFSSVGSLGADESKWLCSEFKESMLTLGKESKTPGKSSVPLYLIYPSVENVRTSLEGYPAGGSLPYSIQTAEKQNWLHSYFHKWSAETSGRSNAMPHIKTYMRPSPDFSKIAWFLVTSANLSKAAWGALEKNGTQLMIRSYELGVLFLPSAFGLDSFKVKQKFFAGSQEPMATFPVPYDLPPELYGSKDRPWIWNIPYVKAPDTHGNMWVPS
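Compounds were preincubated with Tdp1 (1 nM final) for 15 min at room temperature before substrate (15 nM final) started a 5 min reaction; beads (10 ug/ml final) were then added for 10 min before AlphaScreen detection.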
DT40 TDP1 no CPT – qHTS for Inhibitors of human tyrosyl-DNA phosphodiesterase 1 (TDP1): qHTS in cells in absence of CPT | DT40 Tdp1-/- hTDP1 cells, no CPT, ATP luminescence, 48 h | Potency, µM (doses to about 46.2 µM), hits mostly inhibitors | 420,000 tested, 15% active; also: nearly all actives have a fitted effect of over 55% in size
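Camptothecin absent (DMSO only). Human TDP1-complemented DT40 knockout cells, 400 cells/well, 37 °C for minimum 48 hr; ATP measured via CellTiter-Glo, 30 min dark incubation, luminescence.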
IL1B secr inh – inhibitors of inflammasome signaling (IL-1 beta secretion). THP-1 LPS/ATP IL-1B secretion, AlphaLISA, 16 h; stronger effect = lower value. activity change, % at 57.5 µM. 360,000 tested, 4.7% active. AID 743279; in the data active = activity change below about -50%; inconclusive = mostly about -30% to -49%
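THP-1 cells pretreated 1 hr with compounds (up to 57.5 uM final), then stimulated with LPS (250 ng/mL final) plus ATP (1.25 mM final); secreted IL-1B measured by AlphaLISA after 16 hr, decreased signal indicating inhibition.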
CtBP-E1A blk – blocks the CtBP interaction with E1A | 340,000 tested, 0.49% active | AID 651724 | AlphaScreen GST-E1A/His-CtBP binding, 1536-well; stronger effect = lower value | activity change, % (no concentration beside the values); in the data active = activity change below about -65%; inconclusive = mostly about -30% to -63%
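GST-E1A and His-tagged CtBP (125 nM each as 5X stock) were preincubated with pin-transferred compound for 2 h at 37 °C in the dark, then glutathione donor and nickel acceptor beads were added for 1 h before AlphaScreen reading.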
DT40 TDP1 CPT – growth inhibition of DT40 Tdp1-/-;hTDP1 cells with camptothecin (screen for TDP1 inhibitors) | Potency, µM (series often up to 46.2 µM), actives largely listed as inhibitors | chicken DT40 Tdp1-/-;hTDP1 cells + 20 nM CPT, ATP luminescence, 48 h | 420,000 tested, 12% active | AID 686979; also: nearly all actives have a fitted effect of over 55% in size
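Cell growth measured by CellTiter-Glo luminescence after a minimum 48 h, 37 C compound exposure with 20 nM CPT in Tdp1-knockout DT40 cells stably expressing hTDP1, seeded 400/well; qHTS titration format.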
Six1-Eya2 inh – inhibitors of human Six1/Eya2 interaction; Q15475+O00167; AlphaScreen GST-Six1/His-Eya2 binding, biochemical; stronger effect = lower value; activity change, % (no concentration beside the values); 360,000 tested, 0.56% active; in the data active = activity change below about -65%; inconclusive = mostly about -30% to -63%
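AlphaScreen luminescence read after one hour at 37 °C in darkness. Pin-transferred compounds met GST-Six1 and His-Eya2 protein (5X stock 250 nM/500 nM) plus glutathione donor and Ni-chelate acceptor beads (5X, 50 ug/mL).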
Hits are given with their value; i = inactive; ? = inconclusive; nt = no result shown. Unless noted, calls follow the shape of the dose curve; as a rule, active = well fitted curve in the direction sought with a large enough effect; inconclusive = small, poorly fitted or top-dose-only effect, or another doubt; inactive = no such curve, though single readings can be large; an effect the other way counts as inactive or inconclusive.

SMILES	TDP1 block	DT40 TDP1 no CPT	IL1B secr inh	CtBP-E1A blk	DT40 TDP1 CPT	Six1-Eya2 inh
CN(C(=O)c1ccc(NC(=O)Cc2ccc(NC(=O)C3CCN(C(=O)C4CCCC4)CC3)cc2)cc1)C1CCCC1	nt	?	i	i	?	i
CCOC(=O)c1ccc(N=Cc2nc3ccccc3n2C)cc1	i	18µM	i	i	?	i
COc1ccc(-c2nn(C)c3sc(C(=O)Nc4cccc(F)c4)cc23)cc1OC	i	10.3µM	nt	nt	14.6µM	nt
COc1ccccc1N1CCN(C2CC(=O)N(C)C2=O)CC1 (stereo not drawn)	i	i	i	i	i	i
COc1ccc(C(C#N)=C2C=CC(=NO)C(C)=C2Cl)cc1	nt	7.3µM	-82	i	10µM	i
CCCOC(=O)c1ccc(NC(=O)c2cccc(S(=O)(=O)N3CCN(C(C)=O)CC3)c2)cc1	nt	16µM	i	i	?	i
O=S(=O)(CC12C3C4C5C1C2C(Br)(C43)C51OCCO1)c1ccccc1 (stereo not drawn)	i	i	i	i	i	i
CC(C)C(=O)NC(=S)Nc1ccc(S(=O)(=O)N2CCCC2)cc1	i	16.4µM	i	i	?	i
O=C(O)/C=C/C(=O)N(Cc1ccccc1)Cc1ccco1	i	i	i	i	i	i
Cc1cc(C)cc(NC(=O)c2cc(C)nn2C)c1	i	i	i	i	i	i
Cc1ccc(S(=O)(=O)N(C)CC(=O)N2CC(C)OC(C)C2)cc1 (stereo not drawn)	i	i	i	i	i	i
CNCCNS(=O)(=O)c1cccc2cnccc12	i	?	nt	nt	18µM	nt
CCc1cccc(NC(=O)CCS(=O)(=O)c2cccc3nonc23)c1	i	i	i	i	i	i
O=C(Nc1ccccc1)Nc1n[nH]c2nnc(-c3ccccc3)c(-c3ccccc3)c12	nt	16.4µM	i	i	?	i
COc1ccc(S(=O)(=O)Nc2ccc(F)cc2)cc1N(C)S(=O)(=O)c1ccc(Cl)cc1	i	?	-93.8	i	?	i
CC(=O)Nc1cc(C(F)(F)F)ccc1Oc1cccc(Br)c1	i	13µM	?	i	23.1µM	i
C=CCNc1oc(-c2ccc(OC)cc2)nc1C#N	i	?	i	i	16.4µM	i
O=c1[nH]n(-c2ccccc2)c(=O)c2ccccc12	i	i	i	i	i	i
CN(CCc1ccccc1)C(=O)c1cccc(NC(=O)Cc2cccc(NC(=O)C3CCN(C(=O)C4CCCCC4)CC3)c2)c1	nt	?	i	i	?	i
CC(=O)Nc1cc(-c2ccc(C(=O)N3CCOCC3)cc2)cn2c(-c3ccc(F)cc3)cnc12	nt	8.2µM	i	i	?	i
CCOc1ccccc1NC(=O)CN1c2cccc3cccc(c23)S1(=O)=O	i	i	i	i	i	i
COc1cc(/C=N/NC(=O)c2cc(-c3ccccc3OC(C)C)nc3ccccc23)ccc1O	i	1.8µM	i	?	?	?
Cc1ccccc1C(=O)Nc1cccc(NC(=S)NC(=O)c2cccs2)c1	i	?	i	i	i	i
COC(=O)c1ccc(Cn2nnc3sc4c(c3c2=O)CCC(C)C4)cc1 (stereo not drawn)	i	?	nt	nt	?	nt
C=CCN(C(=O)Nc1ccc(Cl)cc1)C1CC(=O)N(c2ccc(OC)cc2)C1=O (stereo not drawn)	i	i	i	i	23µM	i
SMILES	TDP1 block	DT40 TDP1 no CPT	IL1B secr inh	CtBP-E1A blk	DT40 TDP1 CPT	Six1-Eya2 inh
Oc1c(C(Nc2ccccn2)c2ccccc2F)ccc2cccnc12 (stereo not drawn)	i	16µM	nt	nt	?	nt
Cc1ccc(NS(=O)(=O)c2cc(C(=O)Nc3cccc([N+](=O)[O-])c3)ccc2C)cc1	i	?	-80.4	i	?	i
COc1cc2c(cc1OC)C(c1cccs1)N(C(=O)c1cccnc1)CC2 (stereo not drawn)	i	2.9µM	i	i	4.6µM	i
Cc1ccccc1CC1(CO)CCCN(Cc2c(C)nn(C)c2Cl)C1 (stereo not drawn)	i	?	i	i	i	i
Cc1ccc(C(=O)N2CC(C)SC2=Nc2cccc(S(=O)(=O)N(C)C)c2)cc1 (stereo not drawn)	i	?	i	i	29.1µM	i
Cc1cccc(C(=O)NC2CC3CCCC(C2)N3Cc2ccccc2)c1 (stereo not drawn)	i	i	i	i	i	i
CCN(CC)CC(=O)N1CCCC(C(=O)c2ccccc2OC)C1 (stereo not drawn)	i	i	i	nt	i	i
Cc1ccc(Nc2sc(C(=O)c3ccccc3)c(N)c2S(=O)(=O)c2ccccc2)c(C)c1	i	14.6µM	nt	nt	?	nt
O=c1c2ccccc2nc(/C=C/c2ccc([N+](=O)[O-])cc2)n1CCCO	i	20.6µM	nt	?	?	i
CCOC(=O)c1ccc(S(=O)(=O)N2CCN(CC(=O)NC(=O)NC3CCCCC3)CC2)cc1	i	i	-52	i	i	i
COc1ccc(-n2cc(-c3ccccc3)[n+]3c2CCCCC3)cc1	i	1.16µM	?	i	5.8µM	i
O=C(O)C1Oc2cc3ccccc3cc2O1	nt	i	i	i	i	i
C=C1C[C@H](OC(=O)C(C)(O)CCl)C2C(=C)C(=O)O[C@@H]2C2C1C[C@H](O)[C@]2(O)CCl (stereo partly drawn)	i	0.82µM	nt	nt	1.5µM	nt
CC(=O)N(C)Cc1ccc(C(=O)CCl)cc1	i	0.92µM	-106	i	1µM	i
O=C(/C=C/c1ccco1)Nc1ccc2nc3n(c(=O)c2c1)CCCC3	i	i	-51	i	?	i
CN(C)c1cccc2c(/C=N/O)ccc(N(C)C)c12	i	i	i	i	i	i
CCOC(=O)C1=C(C)NC(=O)C(C#N)C1c1ccncc1 (stereo not drawn)	i	i	i	i	i	i
O=C1N/C(=C\c2ccc(O)cc2)C(O)=C1C=NCc1ccccc1	i	?	i	i	i	i
CCc1ccccc1N(CC)C(=O)c1cn(C)c(=O)c2cc(OC)c(OC)cc12	i	?	i	i	i	i
CC(Sc1nnc(C2CC2)n1C1CC1)C(=O)NCc1cccs1 (stereo not drawn)	i	i	i	i	i	i
Cc1ccc(S(=O)(=O)CC(=O)N(CCCN(C)C)c2nc3ccc(C)cc3s2)cc1	nt	i	-55	i	i	i
COc1ccc(NC(=O)Nc2ccc3nccnc3c2)cc1	i	20.6µM	i	i	25.9µM	i
Cc1nn(-c2ccccc2)c(N)c1-c1ccccc1	i	i	i	i	i	i
COc1ccc(C2CC(C(F)(F)F)n3nc(C(=O)Nc4ccc5c(c4)OCO5)cc3N2)cc1 (stereo not drawn)	i	?	i	i	?	i
